# A selection: hits, their analogues and other compounds. The true share with any hit is near 3.2%.
# CRFBP-R2 block = blocks CRF-induced signaling of the CRF-BP/CRF-R2 complex. inhibition, % at 11.8 µM. HEK293 CRF-R2/CRF-BP, CRF-induced calcium fluorescence. AID 588475. 0.59% of 350,000 active;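 active means inhibition of the ligand-induced calcium signal above about 50% at the single tested concentration, limit read from the data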
# PfGluPho inh = PfG6PD (Plasmodium falciparum) enzyme inhibition | PfGluPho enzyme, NADPH resazurin-diaphorase fluorescence | inhibition, % at 20 µM | 0.78% of 350,000 active;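 active means inhibition reaching at least a set limit at 20 µM in the primary screen, cut at about 59% in these data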;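 further: 0% = DMSO wells with substrate and 100% = DMSO wells lacking glucose-6-phosphate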
# Cardio protect = protects H9c2 cardiomyocytes from peroxide injury. protection from H2O2 cell death, % at 20 µM. AID 588492. H2O2 injury protection, ATPLite, 2 h. 0.63% of 360,000 active;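 active means compounds giving at least 50% protection of heart cells from peroxide-induced death in the single-dose screen, raw or plate-pattern-corrected value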;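 further: 0% = DMSO wells with peroxide and 100% = DMSO wells without peroxide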
# FAS TE block = FAS thioesterase (human) inhibition. P49327. 0.67% of 360,000 active. inhibition, % at 15 µM. recombinant FAS-TE, OMFH fluorogenic substrate, fluorescence endpoint;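 active means compounds whose normalised, plate-corrected inhibition of enzyme fluorescence in the single-dose primary screen is 50% or more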;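 further: 0% = DMSO with enzyme and 100% = substrate without enzyme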
# Target sequence (P49327 whole entry, looked up): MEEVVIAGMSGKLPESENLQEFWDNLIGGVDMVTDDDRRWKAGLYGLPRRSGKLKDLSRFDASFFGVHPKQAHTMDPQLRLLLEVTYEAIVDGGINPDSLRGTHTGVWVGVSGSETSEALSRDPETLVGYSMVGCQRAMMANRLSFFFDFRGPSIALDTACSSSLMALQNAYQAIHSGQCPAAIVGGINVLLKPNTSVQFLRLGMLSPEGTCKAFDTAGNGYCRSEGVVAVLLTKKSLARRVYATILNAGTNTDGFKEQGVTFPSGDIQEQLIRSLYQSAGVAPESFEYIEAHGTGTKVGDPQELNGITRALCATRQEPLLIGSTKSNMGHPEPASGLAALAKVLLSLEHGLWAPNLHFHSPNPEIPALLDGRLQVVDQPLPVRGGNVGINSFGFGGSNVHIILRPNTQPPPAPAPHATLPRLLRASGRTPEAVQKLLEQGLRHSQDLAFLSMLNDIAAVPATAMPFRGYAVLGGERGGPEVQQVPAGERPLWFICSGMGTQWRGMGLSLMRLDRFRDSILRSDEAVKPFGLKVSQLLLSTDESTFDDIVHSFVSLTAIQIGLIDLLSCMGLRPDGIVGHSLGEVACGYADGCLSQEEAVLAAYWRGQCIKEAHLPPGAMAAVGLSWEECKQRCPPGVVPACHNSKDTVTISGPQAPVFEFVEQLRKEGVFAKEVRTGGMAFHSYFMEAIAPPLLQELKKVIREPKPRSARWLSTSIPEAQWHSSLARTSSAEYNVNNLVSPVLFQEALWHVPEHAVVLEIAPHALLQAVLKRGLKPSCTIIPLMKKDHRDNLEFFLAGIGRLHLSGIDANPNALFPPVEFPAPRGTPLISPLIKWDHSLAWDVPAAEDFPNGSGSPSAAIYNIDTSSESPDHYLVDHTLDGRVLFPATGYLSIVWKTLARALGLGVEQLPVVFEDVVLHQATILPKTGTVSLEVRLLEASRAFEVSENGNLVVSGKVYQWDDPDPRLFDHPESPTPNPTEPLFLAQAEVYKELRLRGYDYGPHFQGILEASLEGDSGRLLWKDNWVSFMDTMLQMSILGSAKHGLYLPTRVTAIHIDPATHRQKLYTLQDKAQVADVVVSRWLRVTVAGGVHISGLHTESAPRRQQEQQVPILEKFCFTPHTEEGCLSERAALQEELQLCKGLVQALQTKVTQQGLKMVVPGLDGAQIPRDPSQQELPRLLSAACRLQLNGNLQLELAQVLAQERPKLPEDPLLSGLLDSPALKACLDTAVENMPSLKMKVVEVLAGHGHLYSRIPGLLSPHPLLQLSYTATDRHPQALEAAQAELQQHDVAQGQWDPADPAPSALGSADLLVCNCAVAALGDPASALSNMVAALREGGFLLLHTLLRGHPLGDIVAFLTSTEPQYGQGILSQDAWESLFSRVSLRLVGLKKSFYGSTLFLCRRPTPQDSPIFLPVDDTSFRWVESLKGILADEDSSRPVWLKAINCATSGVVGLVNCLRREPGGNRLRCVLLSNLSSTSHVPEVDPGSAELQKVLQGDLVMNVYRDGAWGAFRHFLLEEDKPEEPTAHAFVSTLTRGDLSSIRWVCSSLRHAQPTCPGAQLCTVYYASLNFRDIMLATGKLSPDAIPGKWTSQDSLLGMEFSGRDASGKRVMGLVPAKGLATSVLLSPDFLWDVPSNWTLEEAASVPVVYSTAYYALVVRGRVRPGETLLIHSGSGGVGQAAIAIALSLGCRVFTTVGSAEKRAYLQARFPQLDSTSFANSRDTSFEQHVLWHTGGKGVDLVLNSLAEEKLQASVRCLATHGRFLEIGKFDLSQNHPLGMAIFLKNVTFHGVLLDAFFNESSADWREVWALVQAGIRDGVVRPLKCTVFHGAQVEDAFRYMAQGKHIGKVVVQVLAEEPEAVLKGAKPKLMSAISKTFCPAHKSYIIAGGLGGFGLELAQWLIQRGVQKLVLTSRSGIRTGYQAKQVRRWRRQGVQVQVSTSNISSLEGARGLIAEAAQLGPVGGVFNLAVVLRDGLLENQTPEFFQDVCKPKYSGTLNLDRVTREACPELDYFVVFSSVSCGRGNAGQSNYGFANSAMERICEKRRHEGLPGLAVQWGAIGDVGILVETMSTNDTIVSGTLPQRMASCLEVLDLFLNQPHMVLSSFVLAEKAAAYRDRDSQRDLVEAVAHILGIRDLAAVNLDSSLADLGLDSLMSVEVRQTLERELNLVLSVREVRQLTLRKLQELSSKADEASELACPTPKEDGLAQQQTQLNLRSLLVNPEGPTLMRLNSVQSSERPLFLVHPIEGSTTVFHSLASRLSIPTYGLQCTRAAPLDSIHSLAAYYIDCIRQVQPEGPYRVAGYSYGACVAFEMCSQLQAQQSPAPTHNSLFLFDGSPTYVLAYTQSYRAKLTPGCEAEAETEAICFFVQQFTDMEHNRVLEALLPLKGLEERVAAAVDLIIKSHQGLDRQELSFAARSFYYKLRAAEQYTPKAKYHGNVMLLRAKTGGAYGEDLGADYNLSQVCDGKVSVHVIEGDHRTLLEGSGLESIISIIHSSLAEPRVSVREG
# CRFBP-R2 agonist = CRF-BP/CRF-R2 complex agonism; HEK293 CRF-R2/CRF-BP, calcium dye fluorescence (FLIPR); percent of saturating CRF peptide response; activation, % at 13.2 µM; 0.46% of 350,000 active; AID 588473;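 active means activation of at least 50%, plus an integration ratio under a set limit after plate pattern correction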;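 further: plate controls were neutral control wells without compound for no effect and CRF at EC100 for full effect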
# aDG glyco up = alpha-DG glycosylation activation; 0.22% of 360,000 active; AID 624168; activation, % at 10 µM; Pro5-aDG cells, alpha-DG glycosylation AlphaScreen (IIH6); 0% Pro5, 100% B10-LARGE cell signal;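 active means activation of at least 8% versus controls, or a plate z-score of at least 8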;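 further: Pro5 are CHO cells carrying HIG-tagged alpha-DG that lacks glycosylation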
# FAS-TE inh conf = confirmation of human fatty acid synthase thioesterase inhibitors; shares compounds with FAS TE block; inhibition, % at 15 µM; 45% of 2,300 active; AID 624325; recombinant FAS-TE, OMFH fluorogenic substrate, fluorescence;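 active means compounds inhibiting the enzyme by at least 50% at 15 µM in any one of the replicates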;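 further: 0% = enzyme with DMSO only and 100% = wells lacking enzyme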
# Numbers without * were called inactive; / = not tested or not shown.
SMILES,CRFBP-R2 block,PfGluPho inh,Cardio protect,FAS TE block,CRFBP-R2 agonist,aDG glyco up,FAS-TE inh conf
Cc1cc(C)n2nc(C(=O)OCC(=O)N3C(C)CCCC3C)nc2n1 (stereo unspecified),-9.5,-10.7,2.7,-4.6,-0.3,0.0,/
Cc1ccc([N+](=O)[O-])cc1NC(=S)NCCc1ccccc1,10.1,-14.5,-14.5,55.5*,0.8,2.3,71.3*
Cc1ccc(C(=O)N2CCN(S(=O)(=O)N3CCCCC3)CC2)cc1,-1.7,-15.0,5.0,-3.6,0.2,-0.4,/
COc1ccc2nc3n(c(=O)c2c1)-c1cc2ccccc2cc1C(=O)NC3Cc1ccccc1 (stereo unspecified),-2.5,-7.4,10.7,78.3*,7.1,-0.3,32.9
CN(CC(=O)Nc1cccc(F)c1)C(=O)c1cccnc1Sc1ccccc1,-4.8,4.9,5.7,-1.6,2.2,0.6,/
O=C(CSc1ncnc2c1nnn2Cc1ccccc1)NC1CCCCC1,9.5,11.4,7.1,57.7*,-0.7,0.1,49.1*
O=C(CNc1cc(S(=O)(=O)N2CCCC2)ccc1OCC(F)(F)F)Nc1ccc(SC(F)F)cc1,0.4,8.5,-21.4,65.1*,18.9,0.7,56.5*
Cc1ccc2nc(CC(O)(c3ccccc3)c3ccccc3)ccc2c1,25.2,14.6,-11.3,20.4,0.2,-0.2,/
Cc1c([N+](=O)[O-])cc(C(=O)Nc2ccc(Cc3ccncc3)cc2)cc1[N+](=O)[O-],-5.2,6.2,-5.8,63.3*,-1.6,0.0,51.0*
Cc1ccc([N+](=O)[O-])cc1NC(=O)C(Sc1ccccc1)c1ccccc1 (stereo unspecified),6.4,5.0,-4.0,81.5*,-2.8,0.3,85.2*
O=[N+]([O-])c1ccc(CN2CC(N3CCC(Cc4ccccc4)CC3)CS2(=O)=O)cc1 (stereo unspecified),11.8,15.0,-14.9,51.4*,-0.7,-0.1,57.2*
Cc1cc(C(C)(C)C)cc(C)c1COC(=O)CN1C(=O)NC2(CCCC2)C1=O,-7.6,3.2,-15.4,52.3*,4.4,0.5,55.6*
CC1CN(Cc2c(O)ccc3c(=O)c(-c4ccccc4Cl)coc23)CC(C)O1 (stereo unspecified),-10.0,8.2,-7.6,-2.9,-5.9,0.2,/
COc1ccc(N=C2C(=Nc3ccc(OC)cc3)N(c3ccc(N(C)C)cc3)C(=S)N2c2ccc(OC)cc2)cc1,18.6,4.0,0.3,80.1*,0.6,-1.0,24.5
CCN(CC)S(=O)(=O)c1cccc(-c2n[nH]c(=S)n2/N=C/c2ccc(OC(F)F)cc2)c1,-24.1,0.4,-3.9,52.4*,-2.5,-0.1,44.4
O=C(c1nnsc1S(=O)c1ccc(Cl)cc1)N1CCOCC1 (stereo unspecified),15.1,15.4,-29.5,25.5,2.5,-0.9,/
O=C(COC(=O)c1cc(Br)ccc1O)NC1CCCCCC1,8.2,4.5,-15.0,9.1,-1.4,0.1,/
CCOC(=O)c1cc2c(=Cc3ccc(N(C)C)cc3)c3ccccc3n2[n+]1C,-32.4,49.9,-19.8,62.0*,-2.9,0.3,60.9*
O=C(CC(C(=O)O)c1ccc(Cl)cc1)c1ccc(Cl)c(Cl)c1 (stereo unspecified),0.3,-6.8,-0.5,80.4*,0.3,0.0,81.5*
CCn1nc(C)c(CNC(=O)Nc2ccccc2C(=O)OC)c1C,-11.8,15.1,-2.9,-5.6,0.9,0.4,/
Cc1cc(C(F)(F)F)n(-c2nc(C(=O)O)cs2)n1,9.3,-12.1,2.1,-6.4,-3.0,-0.1,/
O=C(OCC(=O)N1CCOCC1)c1cc(-c2ccccc2)nc2ccccc12,-17.1,2.9,1.9,-0.4,6.5,-0.1,/
CCc1cc(C(=O)N(CCCOC)c2c(N)n(Cc3ccccc3)c(=O)[nH]c2=O)sc1C,6.3,17.4,0.3,-3.5,-0.6,-0.2,/
O=C(c1cc2ccccn2n1)N1CCN(c2cccc(C(F)(F)F)c2)CC1,6.8,-2.1,-6.3,5.4,-11.1,0.2,/
COC1=C(Nc2ccc(C)cc2)C(=O)c2ccccc2C1=O,-4.6,-85.1,-18.9,5.0,1.7,0.4,/
SMILES,CRFBP-R2 block,PfGluPho inh,Cardio protect,FAS TE block,CRFBP-R2 agonist,aDG glyco up,FAS-TE inh conf
COc1ccc2c(C)cc(SCC#N)nc2c1,6.6,-13.0,-2.9,-4.9,2.0,0.3,/
Cc1cc(O)c(Sc2ncn[nH]2)cc1NS(=O)(=O)c1ccc(Cl)cc1,-11.6,22.0,-3.2,-18.5,-0.3,0.1,/
O=C1OCCN1C(=O)[C@H]1[C@H](c2ccccc2)C(c2ccccc2)=NN1c1ccc(Br)cc1,-3.5,23.4,3.9,90.3*,2.0,0.2,40.7
CSc1cccc(NC(=O)C(C)NS(=O)(=O)c2ccc(F)cc2)c1 (stereo unspecified),-9.4,5.7,-3.1,-0.2,0.0,0.0,/
O=C(N/C(=C\c1ccc(Br)cc1)C(=O)N1CCOCC1)c1ccc([N+](=O)[O-])cc1,-10.4,6.7,-6.7,91.1*,0.9,-0.1,92.8*
O=C(NCCc1csc(-c2cccnc2)n1)c1ccccc1Br,-14.3,-2.8,-4.0,-8.2,0.9,0.3,/
Cc1ccc(S(=O)(=O)/N=C(\Sc2ccccc2)c2ccccc2)cc1,-9.4,23.2,24.2,63.0*,-0.2,-0.2,51.2*
COc1ccc(CCN2C(=S)N(C)C(=O)C2CC(=O)Nc2ccc(OC)cc2)cc1 (stereo unspecified),-61.4,16.8,3.4,14.3,8.9,0.2,/
Cc1ccc(Cn2c(C)nc3ccc([N+](=O)[O-])cc3c2=O)cc1,29.6,10.4,-12.7,75.3*,1.8,0.3,59.3*
CC(C)c1ccc(NC(=O)c2snc3ccc(Cl)cc23)cc1,-33.0,30.8,-15.8,58.2*,-2.0,0.5,33.8
O=S(=O)(/N=C(\Sc1ccccc1)c1ccccc1)c1ccc(Cl)cc1,-15.6,9.5,42.8,66.5*,1.4,0.2,41.5
O=C(NCCN1C(=O)S/C(=C\c2ccccc2)C1=O)C1CCN(S(=O)(=O)c2cccs2)CC1,-24.1,-0.2,-21.0,52.7*,4.6,0.5,58.0*
Cc1ccc(NC(=O)Cc2nnc(SCC(=O)NC3CCCC3)n2C)cc1C,-17.4,-5.1,1.8,-5.2,-1.6,0.0,/
CNC(=S)N1CCN(c2nc3ccccc3s2)CC1,-3.4,-1.2,-8.7,-1.3,-0.9,0.3,/
